Screening results as filed in PubChem BioAssay.
An excerpt weighted towards active compounds, which were near 12% of everything screened.
HCV inhibitor – qHTS Assay for Inhibitors of Hepatitis C Virus (HCV); 340,000 tested, 3.4% active; Potency, µM (top dose mostly 41.8 µM), for inactives: at the top dose activity change, negative = inhibition, hits mostly inhibitors; Huh7.5.1 HCVcc-Cre infection, luciferase reporter, 44 h; note: % is set by controls: 0 for no effect and ±100 for the full control effect
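After 44 h co-culture of compound, cells and HCVcc-Cre (~0.5 moi), substrate is added for 15 min at room temperature and luciferase measured over 15 sec. Cells were seeded at 1,000/well and pre-cultured 4 h.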
Pf growth 48h – Primary qHTS for delayed death inhibitors of the malarial parasite plastid, 48 hour incubation; P. falciparum luciferase growth in erythrocytes, 48 h; Potency, µM (series often up to 28.7 µM), for inactives: at the highest dose activity change, negative = inhibition, usual class: inhibitors; 310,000 tested, 5.9% active; AID 504832, 2011; note: % is set by controls: 0 for no effect and ±100 for the full control effect
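Parasite viability was followed by luminescence of a genomically integrated firefly luciferase. Cultures held 0.1% parasitemia at 2% hematocrit (final), incubated under 5% CO2 at 37 C.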
Pf growth 96h – Primary qHTS for delayed death inhibitors of the malarial parasite plastid, 96 hour incubation; P. falciparum luciferase reporter growth, 96 h; Potency, µM (top dose mostly 28.7 µM), for the others: top-dose activity change, negative = inhibition, most hits filed as inhibitors; 320,000 tested, 6.9% active; AID 504834, 2011; note: % is set by controls: 0 for no effect and ±100 for the full control effect
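Two parasite generations (96 h, 37 C, 5% CO2) of compound exposure in infected erythrocytes (0.05% parasitemia, 2% hematocrit). Luciferase-reporter P. falciparum; decreased luminescence indicates inhibited growth, aimed at apicoplast-acting delayed death.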
AMA1 RON2 block – qHTS for Inhibitors of AMA1-RON; Towards Development of Antimalarial Drug Lead: Primary Screen; AID 720542, 2013; AlphaScreen AMA1-biotinylated RON2 peptide binding; Plasmodium falciparum AMA1 (3D7) - RON2 peptide interaction; Potency, µM (titrated, usually from 58.2 µM), for the others: top-dose activity change, negative = inhibition, usual class: inhibitors; 360,000 tested, 0.2% active;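 note: 0% = vehicle wells and -100% = peptide control; nearly all actives have a fitted effect of over 45% in size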
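AMA1 (3D7) with his tag at 25 nM final met compounds first, then biotinylated RON2 peptide at 25 nM; detection used donor plus acceptor beads, 10 µg/mL apiece, read by AlphaScreen after 30 min at room temperature.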
SARS PLpro yeast – qHTS of Yeast-based Assay for SARS-CoV PLP. S. cerevisiae expressing SARS-CoV PLpro, growth rescue. Potency, µM (series often up to 32.9 µM), without a hit: at the highest dose activity, positive = growth rescue, usual class: activators. 330,000 tested, 0.19% active; calls by dose curve; note: 0% is about no effect; nearly all actives have a fitted effect of over 55% in size
NS1 inh – qHTS Assay for Inhibitors of Influenza NS1 Protein Function; AID 2326, 2010; Potency, µM (top dose mostly 46.1 µM), inactives show at the highest dose activity, positive = more growth; 270,000 tested, 0.4% active; calls by dose curve; note: actives are rising curves; nearly all actives have a fitted effect of over 50% in size
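Growth recovery, yeast-based: influenza A NS1 expressed in S. cerevisiae causes slow growth, and suppressors are detected by OD600. The parent strain without NS1 is used as positive control.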
Starred values were filed as active, the others as inactive; ? = inconclusive; / = not tested or not shown. Unless noted, calls come from the whole dose curve; as a rule, active = well fitted curve in the direction sought with a large enough effect; inconclusive = small, poorly fitted or top-dose-only effect, or another doubt; inactive = no such curve, though single readings can be large; an effect the other way counts as inactive or inconclusive. Potency is the fitted concentration of half-maximal effect.

SMILES	HCV inhibitor	Pf growth 48h	Pf growth 96h	AMA1 RON2 block	SARS PLpro yeast	NS1 inh
CCN(CC(O)Cn1c2ccccc2c2ccccc21)S(=O)(=O)c1ccc(C)cc1 (stereo unspecified)	3.2µM*	/	/	1%	-20%	?
CCO[C@@H]1OC(C(=O)N2CCN(Cc3ccc4c(c3)OCO4)CC2)=C[C@H](c2ccc(C(F)(F)F)cc2)[C@H]1CCCO	?	1.5µM*	2.3µM*	4%	0%	-11%
C[C@H](NC(=O)c1ccc(Cl)cc1)C(=O)NNC(=O)c1cccs1	12%	-17%	5%	23%	-26%	/
CCOc1ccc2oc(C(=O)NCc3ccccc3CN3CCCC3)c(C)c2c1	16µM*	9.3µM*	9.3µM*	-5%	2%	/
O=[N+]([O-])c1ccc(CSCc2ccc(Cl)cc2)cc1	/	/	/	/	/	-9%
COc1ccc(C=C2C(=O)c3ccccc3C2=O)cc1O	4%	2%	12µM*	-22%	-3%	/
CCC(=O)Nc1ccc2c(c1)ncn2-c1ccc(C)cc1	-20%	139%	?	0%	0%	/
Cc1ccc(N2CCN(c3ccc(C)cc3)C(CC(=O)O)C2=O)cc1 (stereo unspecified)	16%	12µM*	?	-8%	-1%	16%
O=c1c2ccccc2nc(/C=C/c2ccccc2)n1CCCO	-7%	?	1%	-13%	0%	-7%
COc1ccccc1N1CCN(C(=O)CCn2c(=O)[nH]c3ccccc3c2=O)CC1	0%	-11%	/	7%	0%	5%
COc1ccc(CN2CCCC(C(=O)c3cccc(OC(C)C)c3)C2)cc1Cn1cccn1 (stereo unspecified)	11µM*	9.3µM*	-30%	-3%	1%	0%
CCOc1ccc(CN(C(=O)c2cc(=O)c3cc(C)cc(C)c3o2)C2CCS(=O)(=O)C2)cc1 (stereo unspecified)	?	3.7µM*	0%	2%	-4%	-19%
CC(C)(C)C(=O)OCC1OC(n2cnc(C(N)=O)n2)C(O)C1O (stereo unspecified)	3%	10%	19%	-24%	-1%	-19%
CN1CCN(c2nc3ccccn3c(=O)c2/C=C(\C#N)S(=O)(=O)c2ccc(Cl)cc2)CC1	15%	4%	-2%	-8%	0%	2%
CCCCCCCCCCOCC(O)CN (stereo unspecified)	/	?	12µM*	/	/	/
COc1ccc(C(=O)C2CCCN(Cc3cccn3-c3cccnc3)C2)cc1OC (stereo unspecified)	-18%	?	39%	-11%	0%	7%
O=C(O)C[C@H]1c2ccc(C(F)(F)F)cc2S(=O)(=O)N1C1CCCCC1	3%	/	/	20%	/	/
Cc1cccc(-n2ncc3c2CCCC3NC(=O)C2(C(N)=O)CC2)c1C (stereo unspecified)	1.6µM*	7%	?	0%	5%	7%
COc1cccc(NC(=O)COC(=O)CNC(=O)C2CCCCC2)c1	7%	45%	49%	-1%	1%	/
COc1ccc(Nc2nc(Nc3ccc(OC)cc3OC)nc(N3CCN(C)CC3)n2)c(OC)c1	1µM*	?	0%	?	-8%	12%
OCc1ccc(O)c2ncccc12	11µM*	9.3µM*	?	?	5%	-77%
Cc1cc(C(=O)NCCc2ccc(S(=O)(=O)NC(=O)NN3CCCCCC3)cc2)no1	/	-9%	-11%	/	/	/
COc1ccc(OC)c(S(=O)(=O)N2CCC(C(=O)NCc3ccccn3)CC2)c1	16%	-4%	4%	3%	-1%	-1%
Cc1c(C(=O)NCCSCc2cccc(C(F)(F)F)c2)cnn1-c1ccc(Cl)cc1	?	-15%	?	2%	0%	6%
CC1CCCC(NC(=O)CCC(=O)N2CCOc3ccccc32)C1C (stereo unspecified)	18%	9%	9.3µM*	9%	-1%	0%
SMILES	HCV inhibitor	Pf growth 48h	Pf growth 96h	AMA1 RON2 block	SARS PLpro yeast	NS1 inh
COc1ccccc1N1CCN(C2=Nc3cccc4cccc2c34)CC1	13µM*	338%	19%	?	2%	/
CC(=O)NC(Cc1ccccc1C)C(=O)NC1CCN(C(=O)c2cccc(C)c2)CC1 (stereo unspecified)	-3%	-6%	?	3%	0%	4%
CCOC(=O)N1CCN(C(=O)CSc2cc(C)nc3c(-c4ccccc4OC)c(C)nn23)CC1	?	4.7µM*	11%	23%	4%	-6%
COc1ccc(N(C(=O)CCl)C(C(=O)NC2CCCCC2)c2cccnc2)cc1 (stereo unspecified)	3.2µM*	?	?	0%	-3%	8%
Cc1cc[n+](C2=C([O-])c3ccccc3C(=O)/C2=N\S(=O)(=O)c2cccs2)cc1C	11µM*	2.6µM*	3.3µM*	-8%	-2%	13%
Cc1ccc(NC(=O)CSCC(=O)OC(C)C(=O)Nc2ccc(S(N)(=O)=O)cc2)c(C)c1 (stereo unspecified)	-28%	9%	19%	12%	4%	/
COc1ccc(NS(=O)(=O)c2cccs2)cc1S(=O)(=O)N1CCCCC1	0%	?	1%	-10%	2%	/
O=C(O)C1C2CCC(O2)C1C(=O)Nc1ccc(F)c(Cl)c1 (stereo unspecified)	9%	9%	12µM*	-13%	2%	7%
CCOc1ccccc1NC(=S)/C(=C(\[O-])c1ccc2c(c1)OCCO2)[n+]1ccc(CC)cc1	-18%	/	2.3µM*	63%	6%	7%
CCOc1ccc(N(CC(=O)Nc2cc(C)ccc2C)S(=O)(=O)c2c(C)[nH]c(=O)[nH]c2=O)cc1	28%	-29%	3%	2%	3%	-3%
COc1ccc(/C=C(/NC(=O)c2ccco2)C(=O)N2CCCC2=O)cc1	21%	8%	2%	9%	0%	/
c1cncc(CN2CCN(c3cc(-c4cnc5ccccc5c4)nc4ccnn34)CC2)c1	/	/	/	5%	/	/
Fc1cccc(/C=N/n2c(C3CCCCC3)n[nH]c2=S)c1	10%	14%	42%	94%	-2%	6%
O=C(CSc1nnc(NC(=O)c2c(F)cccc2F)s1)NC1CCCCC1	5%	-10%	47%	-13%	-1%	0%
O=C(NCC(c1ccco1)N1CCN(c2ccccc2F)CC1)C1CCCCC1 (stereo unspecified)	?	12µM*	-23%	17%	-2%	/
O=C(CSc1nnc(-c2cccnc2)n1-c1ccccc1)Nc1ccccn1	-10%	16%	10µM*	-14%	-3%	-8%
[Hg+][c]1ccccc1	/	4.8µM*	3.4µM*	/	/	/
O=C(Nc1ccc2oc(-c3ccccc3F)nc2c1)c1cncc(Br)c1	?	8.3µM*	/	-11%	0%	-4%
